# JMJD2A Tudor inh: qHTS Assay for Inhibitors of JMJD2A-Tudor Domain. Lysine-specific demethylase 4A (Homo sapiens), O75164. AlphaScreen JMJD2A-Tudor / H3K4me3 peptide binding. Potency, µM (series often up to 114 µM), inactives show at the top dose activity change, negative = inhibition, hits mostly inhibitors. 390,000 tested, 4.4% active. AID 504339, 2011; note: % is set by controls: 0 for no effect and ±100 for the full control effect; nearly all actives have a fitted effect of over 50% in size
# Sfp PPTase inh: qHTS Assay for Inhibitors of Bacillus subtilis Sfp phosphopantetheinyl transferase (PPTase); 4'-phosphopantetheinyl transferase ffp (Bacillus subtilis), Q9F4F7; Biochemical Sfp PPTase activity, qHTS; Potency, µM, without a hit: largest response in the series, negative = inhibition, actives largely listed as inhibitors; 310,000 tested, 3.5% active; AID 1490, 2009;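 note: the enzyme is Sfp with the accession as filed and its product quenches rhodamine fluorescence; 0% = enzyme reaction without inhibitor and -100% = no enzyme wells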
#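 Compounds were incubated with enzyme (final 15 nM) for 15 min at room temperature before substrate addition started the reaction. Fluorescence at 525 nm excitation, 598 nm emission was recorded immediately and after 30 minutes.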
# HP1b chromo inh: HTS for Inhibitors of HP1-beta Chromodomain Interactions with Methylated Histone Tails; Chromobox protein homolog 1 (Homo sapiens), P83916; AlphaScreen HP1-beta / biotin-H3K9me3 peptide binding; Potency, µM (doses to about 114 µM), for inactives: at the highest dose activity change, negative = inhibition, most hits filed as inhibitors; 390,000 tested, 0.56% active; AID 540317, 2011; note: nearly all actives have a fitted effect of over 70% in size
#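 HP1-beta protein (50 nM final) preincubated 30 min at room temperature with biotinylated H3(1-18)K9me3 peptide (50 nM) in PBS pH 7.4, 0.01% Tween-20, then compound added for 30 min. AlphaScreen streptavidin donor/nickel chelate acceptor beads (10 ug/mL final), 30 min dark, luminescence read.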
# BAZ2B inh: qHTS Assay for Inhibitors of BAZ2B. AlphaScreen BAZ2B-H3K14Ac peptide displacement. Potency, µM (series often up to 114 µM), without a hit: top-dose activity change, negative = inhibition, hits mostly inhibitors. 360,000 tested, 4.4% active. AID 504333, 2011; note: % is set by controls: 0 for no effect and ±100 for the full control effect; nearly all actives have a fitted effect of over 60% in size
#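 Protein-peptide AlphaScreen: BAZ2B 50 nM, b-H3K14Ac 50 nM, 1x PBS pH 7.4 + 0.01% Tween-20. Preincubation 30 min RT; cpd 30 min RT (top 110 uM); beads 20 min RT, light-protected.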
# TDP1 inh: qHTS Assay for Inhibitors of Tyrosyl-DNA Phosphodiesterase (TDP1); Potency, µM (top dose mostly 130 µM), without a hit: at the top dose activity change, negative = inhibition, actives largely listed as inhibitors; recombinant TDP1, AlphaScreen DNA substrate cleavage; Tyrosyl-DNA phosphodiesterase 1 (Homo sapiens), Q9NUW8; 350,000 tested, 0.28% active; note: % is set by controls: 0 for no effect and ±100 for the full control effect; nearly all actives have a fitted effect of over 40% in size
#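 AlphaScreen read-out: signal falls as enzyme removes the 3' tyrosine-FITC from a 5'-biotinylated DNA oligo (15 nM, 5 min, RT). Enzyme was E. coli-made recombinant Tdp1 at 1 nM, exposed to compound for 15 min beforehand; beads 10 ug/ml, 10 min.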
# G9a block: qHTS Assay for Inhibitors of Histone Lysine Methyltransferase G9a; Histone-lysine N-methyltransferase EHMT2 (Homo sapiens), Q96KQ7; G9a H3K9 monomethylation, AlphaScreen, 2 h; Potency, µM (titrated, usually from 102 µM), for the others: at the top dose activity, negative = inhibition, hits mostly inhibitors; 350,000 tested, 8.8% active; AID 504332, 2011; note: % is set by controls: 0 for no effect and ±100 for the full control effect; nearly all actives have a fitted effect of over 75% in size
#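 G9a (20 nM) preincubated 15 min RT with compounds, then 500 nM biotinylated H3K9 peptide and 20 uM SAM added; 2 h RT reaction. Monomethyl-H3K9 product detected by AlphaScreen with anti-H3K9me1 antibody, streptavidin donor and anti-rabbit IgG acceptor beads.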
# An asterisk follows results filed as active; ? = inconclusive; / = not tested or not shown; [ ] = dose if it differs, or a comment. A selection: hits, their analogues and other compounds. The true share with any hit is near 12%. Calls come from the whole dose curve; as a rule, active = well fitted curve in the direction sought with a large enough effect; inconclusive = small, poorly fitted or top-dose-only effect, or another doubt; inactive = no such curve, though single readings can be large; an effect the other way counts as inactive or inconclusive. Potency is the fitted concentration of half-maximal effect.
SMILES,JMJD2A Tudor inh,Sfp PPTase inh,HP1b chromo inh,BAZ2B inh,TDP1 inh,G9a block
O=C(c1ccc2c3c(cccc13)CC2)C1CCCN(C(=O)c2ccc(=O)[nH]c2)C1 (centres undefined),?,50.1µM*,-19.7%,?,3.6%,/
O=C(/C=C/c1ccc([N+](=O)[O-])cc1)N1CCN(S(=O)(=O)c2ccccc2)CC1,-18.4%,/,2.8%,-9.5%,1.3%[56.1 µM],-5.2%[2.33 µM]
CCOc1ncccc1C(=O)N1CCN(c2cccc(C)c2C)CC1,-11.8%,8.4%,6.8%,-1.4%,3.8%,22.1%
CO[C@H]1/C=C/O[C@@]2(C)Oc3c(C)c(O)c4c(O)c(c(/C=N/N5CCN(C)CC5)c(O)c4c3C2=O)NC(=O)/C(C)=C\C=C\[C@H](C)[C@H](O)[C@@H](C)[C@@H](O)[C@@H](C)[C@H](OC(C)=O)[C@@H]1C,/,-24.3%,/,/,18.3%,20µM*
COc1cc(-c2nc3sccn3c2Nc2c(C)cccc2C)ccc1O,56.2µM*,/,?,11.8%,7.3%,7.6%[59 µM]
Cc1ccc(C2=Nc3ccccc3SC(c3cccc([N+](=O)[O-])c3)C2)cc1 (centres undefined),?,8.91µM*,7.9%,22.4µM*,9.6%,44.7µM*
O=C(Nc1ncn[nH]1)c1ccccc1O,-27.0%,13.5%,42.3%,79.4µM*,7.5%,-0.1%[59 µM]
COc1ccc(-c2nnc3ccc(SCC(=O)N4CCCCCC4)nn23)cc1OC,-28.3%,16.6%,33.7%,7.1%,3.1%,?
CCCC1CC(C(=O)NC(C(C)Cl)C2OC(SC)C(O)C(O)C2O)N(C)C1 (centres undefined),-10.8%,3.1%,17.9%,1.1%,/,-6.4%[12.7 µM]
CC(C(=O)Nc1ccc(S(=O)(=O)N2CCCC2)cc1)N(C)CC(=O)Nc1cccc(F)c1 (centres undefined),-5.9%,/,19.7%,/,-0.4%,/
FC(F)(F)c1cccc(OCCN2CCN(Cc3ccccc3)CC2)c1,0.891µM*,35.5µM*,?,50.1µM*,2.7%,11.2µM*
CCOc1ccc(NC(=O)NCc2ccccn2)cc1,-10.9%,5.0%,51.6%,-9.1%,0.3%[56.1 µM],/
CC(=O)Nc1ccc(/C=C/c2nc(-c3ccccc3O)n(-c3ccccc3)n2)cc1,-11.7%,/,16.5%,1.5%,5.3%,-1.5%[59 µM]
Cc1cc2c(s1)c1c(C)nn(Cc3ccccc3F)c(=O)c1n2C,/,/,/,6.0%,/,9.0%[12.7 µM]
c1ccc(-c2nn[nH]n2)cc1,-24.9%,18.7%,13.8%,-19.0%,/,?
CCOCCOc1cc(NCc2ccccc2)c2ncn(C(C)C)c2c1,10µM*,/,14.1µM*,/,/,/
c1ccc(-c2csc(Nc3ccc4c(c3)OCCO4)n2)cc1,70.8µM*,?,-52.0%,50.1µM*,5.1%,11.2µM*
CCCCN([C@H](CO)C(C)C)S(=O)(=O)c1ccccc1Br,-10.1%,/,60.5%,/,0.7%[56.1 µM],/
CCc1cc(OCCCCNCc2ccccc2)ccc1Cl,6.31µM*,-12.8%,25.2%,?,-5.3%,?
Nc1ccccc1SCC(=O)Nc1ccc2c(c1)OCCO2,-5.6%,-31.0%,23.2%,-18.8%,/,28.2µM*
COc1ccc(/C(O)=C2/C(=O)C(=O)N(c3ccccn3)C2c2ccc(OC)cc2)cc1 (centres undefined),-18.5%,15.8%,20.0%,-16.7%,/,?
CCCC[n+]1c(-c2ccc(Cl)cc2Cl)csc1Nc1ccccc1,70.8µM*,-2.3%,?,12.6µM*,2.3%,11.2µM*
COCCn1c(=O)c(CCc2ccccc2)nc2cnc(N3CCOCC3)nc21,/,?,/,/,/,15.3%[0.501 µM]
CCN(C[C@H]1N[C@@](C)(C(=O)OC)[C@H]2C(=O)N(C)C(=O)[C@@H]12)S(=O)(=O)c1ccc(C(F)(F)F)cc1,-17.4%,/,45.4%,/,0.7%,/
C/C(=N\NC(=S)NC(C)C)c1ccc2c(c1)OCCO2,?,-7.0%,50.1µM*,?,7.1%,?
SMILES,JMJD2A Tudor inh,Sfp PPTase inh,HP1b chromo inh,BAZ2B inh,TDP1 inh,G9a block
O=C(Cc1c(O)c2ccccc2[nH]c1=O)NCc1cccc(F)c1,-17.3%,21.4%,25.3%,0.1%,4.2%,3.4%[59 µM]
Nc1ccc2cccc(O)c2c1,28.2µM*,/,?,/,/,/
COc1ccc(CN2CCN(C(=O)c3ccc4c(c3)CCC4)CC2)cc1OC,-23.3%,/,7.2%,/,0.1%,/
CC1CCN(CCOc2ccc(Cl)c(Cl)c2)CC1,10µM*,8.3%,?,-28.9%,0.0%,?
Cc1ccc(S(=O)(=O)NCc2ccc3[nH]c(C)cc3c2)cc1,-30.6%,13.7%,3.1%,/,4.6%,50.1µM*
O=C(CNC(=O)c1ccccc1Br)NCC(c1ccco1)N1CCCCC1 (centres undefined),-8.1%,/,17.3%,/,/,/
CC(=O)Nc1nnc(SCc2ccc(C(=O)Nc3ccccc3F)cc2)s1,-11.3%,-4.3%,-22.5%,-0.8%,2.6%,44.7µM*
CC(C)COc1ccc(C(=O)Nc2ncn[nH]2)cc1,-17.7%,11.2%,20.8%,17.9%,/,/
NC(=O)C1CCN(C(=O)C2CC(=O)N(c3ccc4c(c3)OCCO4)C2)CC1 (centres undefined),-6.1%,/,41.2%,9.0%,-0.4%[56.1 µM],-10.9%[2.33 µM]
COc1ccc(N2CCN(c3ncnc4c3nnn4C)CC2)cc1,-30.8%,/,25.1%,-22.2%,0.0%,?
Cc1ccc(/C=N/Nc2ccc(F)cc2)s1,?,0.8%,-7.9%,?,/,50.1µM*
Cc1ccccc1C1C(C#N)=C2N=C(N)c3c(sc4c3CCCCC4)N2C2=C1C(=O)CCC2 (centres undefined),-22.9%[57.1 µM],50.1µM*,15.8%,44.7µM*,9.3%,?
Cc1cccc(C)c1NC(=S)NC(=O)c1ccc(Br)o1,-13.2%[11.4 µM],5.9%,-14.2%,?,-3.6%,39.8µM*
CCOC(=O)c1ccc(N2C(=O)c3[nH]nc(-c4ccc(OCC)cc4)c3C2c2cccs2)cc1 (centres undefined),-14.0%,/,30.8%,/,2.3%,-7.8%[59 µM]
Cc1ccc(C2=NN(C(=O)CCCC(=O)O)C(c3ccco3)C2)cc1 (centres undefined),-7.5%,44.7µM*,11.7%,-11.7%,6.0%,-9.7%
O=C(Oc1ccccc1/C=C\C(=O)c1cc2ccccc2o1)c1ccccc1,-31.9%,-8.2%,-0.8%,-36.9%,4.7%,?
